What was measured:
Conditions in all cases: concentration: 1 μM, replicates: in singlicate; n = 1
NEK11 = tested on: NEK11
NEK1 = tested on: NEK1
NEK2 = tested on: NEK2
NEK3 = tested on: NEK3
NEK4 = tested on: NEK4
NEK5 = tested on: NEK5
NEK6 = tested on: NEK6
NEK7 = tested on: NEK7
NEK9 = tested on: NEK9
NIK = tested on: T1, NIK
T1 construct: gene MAP3K14
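Further: KINOMEscan kinase panel screen.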

| SMILES | %Inh (NEK11) [%] | %Inh (NEK1) [%] | %Inh (NEK2) [%] | %Inh (NEK3) [%] | %Inh (NEK4) [%] | %Inh (NEK5) [%] | %Inh (NEK6) [%] | %Inh (NEK7) [%] | %Inh (NEK9) [%] | %Inh (NIK) [%] |
| --- | --- | --- | --- | --- | --- | --- | --- | --- | --- | --- |
| COc1cc(Nc2nccc(-c3c(-c4cccc(NC(=O)c5c(F)cccc5F)c4)nn4ccccc34)n2)cc(OC)c1OC [GSK323521] | 0 | 8 | 78 | 0 | 34 | 22 | 25 | 33 | 48 | 19 |
| Cc1ccc(C(=O)Nc2ccc(Nc3ccnc4cc(-c5nccs5)ccc34)cc2O)cc1.Cl [GW494702] | 40 | 0 | 0 | 0 | 3 | 0 | 0 | 0 | 0 | 12 |
| CN(C)Cc1ccc(-c2ccc3c(Nc4ccc(Oc5ccccn5)cc4)ccnc3c2)o1 [GW567148] | 8 | 0 | 0 | 0 | 21 | 0 | 0 | 0 | 0 | 12 |
| Cc1cccc(Nc2nc(N[C@H]3CCNC3)ncc2C(N)=O)c1.Cl [GSK2197149] | 0 | 50 | 0 | 7 | 27 | 8 | 0 | 0 | 0 | 20 |
| O=C(Nc1cccc(-c2nn3ccccc3c2-c2ccnc(Nc3cccc(F)c3)n2)c1)c1c(F)ccc(F)c1Cl [GSK357952] | 6 | 0 | 20 | 0 | 6 | 0 | 0 | 6 | 19 | 36 |
| CN(c1ccc(NC(=O)Nc2cc(C(F)(F)F)ccc2F)cc1)c1ccnc(Nc2ccc(S(N)(=O)=O)cc2)n1 [GW809893] | 0 | 100 | 0 | 15 | 26 | 31 | 20 | 0 | 37 | 38 |
| Nc1ncc(-c2ccc3nccc(-c4ccncc4)c3c2)cc1S(=O)(=O)N1CCOCC1 [GSK1627798] | 0 | 0 | 12 | 0 | 5 | 0 | 0 | 0 | 2 | 0 |
| c1ccc(-c2cnc3nccnn23)cc1 [AH20685] | 0 | 0 | 0 | 0 | 16 | 0 | 0 | 0 | 0 | 0 |
| COc1cc(Nc2ncc3c(C)nc(-c4cc5ccccc5[nH]4)n3n2)cc(OC)c1OC [GW869516] | 86 | 16 | 70 | 89 | 41 | 99 | 99.6 | 99.7 | 90 | 0 |
| CCCCc1nn2ncccc2c1-c1ccnc(Nc2ccc(N3CCN(C)CC3)cc2)n1 [GW684941] | 62 | 0 | 53 | 9 | 14 | 0 | 0 | 0 | 0 | 11 |

From article PMC5540273 (PLoS ONE, 2017)
